Source: PubChem BioAssay
The source made the active and inactive calls. Unless noted, the rule behind the calls is not given here.

Legend:
[1] = system: XIP peptide (Xip251-270) binding; assay: small-molecule binders of XIP peptide, primary screen, biochemical, small-molecule microarray, fluorescence 635/667 nm, 0.1 µg/mL protein (AID 1182); conditions: fluorescent protein binding, 635 nm, higher = more signal, called active from +8 up or from −8 down
[2] = system: XIP peptide (Xip251-270); assay: small-molecule binders of XIP peptide, primary screen, biochemical, small-molecule microarray, fluorescence 635/667 nm, 0.5 µg/mL protein (AID 1183); conditions: small-molecule microarray binding, fluorescence 635 nm; higher = more signal
[3] = Plasmodium falciparum growth inhibition, primary screen, strain 3D7, DAPI fluorescence, 100 nL (AID 1184);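 note: parasites grown inside human red blood cells in medium with human serum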; conditions: P. falciparum 3D7 growth, 3 d, higher = more signal
[4] = target: Homeobox protein Hox-A13 (Mus musculus) (UniProt Q62424); assay: inhibitors of HoxA13-DNA binding, primary screen, biochemical, fluorescence polarization, labeled oligonucleotide (AID 1185); conditions: 15 min, higher = more signal, called active from +8 up or from −8 down
[5] = inhibitors of hydroxyurea-induced Chk1 phosphorylation, primary screen, imaging, HeLa, phospho-Chk1 antibody, percent positive cells (AID 1186); conditions: hydroxyurea-induced phospho-Chk1 immunofluorescence imaging, higher = more signal
[6] = inhibitors of hydroxyurea-induced Chk1 phosphorylation, primary screen, imaging, HeLa, phospho-Chk1 nuclear intensity (AID 1187); conditions: hydroxyurea-induced phospho-Chk1 immunofluorescence imaging, higher = more signal

Chain of Homeobox protein Hox-A13 (Mus musculus) (Q62424 whole entry, looked up): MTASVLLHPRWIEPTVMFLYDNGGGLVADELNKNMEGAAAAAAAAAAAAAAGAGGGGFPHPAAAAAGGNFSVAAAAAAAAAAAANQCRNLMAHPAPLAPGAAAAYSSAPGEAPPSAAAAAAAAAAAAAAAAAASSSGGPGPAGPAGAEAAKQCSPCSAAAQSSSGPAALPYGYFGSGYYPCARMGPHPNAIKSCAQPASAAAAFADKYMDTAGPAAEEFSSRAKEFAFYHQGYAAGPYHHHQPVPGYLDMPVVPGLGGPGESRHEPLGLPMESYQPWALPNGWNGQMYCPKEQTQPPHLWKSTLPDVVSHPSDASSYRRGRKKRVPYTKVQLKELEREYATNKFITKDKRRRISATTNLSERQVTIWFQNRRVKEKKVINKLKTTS

| SMILES | composite z-score [1] | composite z-score [2] | z-score [3] | z-score [4] | z-score [5] | z-score [6] |
| --- | --- | --- | --- | --- | --- | --- |
| COCC(=C=CC[C@@H](O)c1ccc(OCCO)cc1)CCO | 0.474 (inactive) | 0.429 | -1.46 | -3.22 (inactive) | -0.321 (inactive) | 0.301 (inactive) |
| O=C1C2C=CC(C(O)c3cccc(O)c3)N(Nc3ccccc3)C2C(=O)N1c1ccccc1 (stereo unspecified) | -0.234 (inactive) | 0.214 | -0.267 | -1.18 (inactive) | 0.293 (inactive) | 0.126 (inactive) |
| [N-]=[N+]=Nc1ccccc1C[C@]1(C(=O)O)N=C(c2ccc(OCCCO)cc2)O[C@H]1c1ccccc1 | 0.471 (inactive) | 0.641 | 0.283 | -5.34 (inactive) | 0.496 (inactive) | 0.558 (inactive) |
| CCCCCN1CC=CC23O[C@@H]4C=CCOC(=O)[C@@H]4[C@H]2C(=O)N(CCO)[C@@H]3C1=O (stereo partly specified) | 0.647 (inactive) | -0.311 | 1.34 | -3.88 (inactive) | -0.542 (inactive) | -0.562 (inactive) |
| CC1(C)C(=O)C(c2ccccc2)=C2CN3C(=O)N(CCc4ccccc4)C(=O)C3(Cc3ccc(C(F)(F)F)cc3)C=C21 (stereo unspecified) | 0.251 (inactive) | 0.279 | -0.745 | -1.55 (inactive) | 0.175 (inactive) | 0.0024 (inactive) |
| COCCCNC(=O)[C@@H]1c2ccccc2C(=O)N(C2Cc3ccccc3C2)[C@H]1c1ccc(CO)cc1 | -0.295 (inactive) | 0.583 | -0.804 | -2.44 (inactive) | -0.533 (inactive) | -0.726 (inactive) |
| CC(C)C[C@@H]1NC(=O)[C@H]2C[C@@H](C(=O)NCCCCCN)[C@@H](c3cccc(OCCO)c3)N2C1=O | 1.35 (inactive) | 0.853 | 0.304 | -3.68 (inactive) | -0.242 (inactive) | 0.0992 (inactive) |
| COCCOC(=O)N1C(=O)[C@@]2(c3cc(C#CCNC(N)=O)ccc31)[C@H](c1ccc(O)cc1)N1[C@H](c3ccccc3)[C@H](c3ccccc3)OC(=O)[C@H]1[C@@H]2C(=O)N1CCN(c2ncccn2)CC1 | 0.237 (inactive) | 0.796 | -1.71 | 0.0468 (inactive) | -0.11 (inactive) | -0.184 (inactive) |
| Cc1ccc(S[C@]2(C(=O)NCC(C)C)CC(=O)N(C3Cc4ccccc4C3)[C@@H]2c2ccc(CO)cc2I)cc1 | -0.238 (inactive) | -0.658 | -0.233 | -2.9 (inactive) | 0.495 (inactive) | 0.307 (inactive) |
| CN1C=C(C(=O)OCCS(C)(=O)=O)C(C(=O)OCCS(C)(=O)=O)=CC(c2ccc(CO)cc2)=CC1c1cccs1 (stereo unspecified) | 0.514 (inactive) | 0.496 | -2.58 | -5.46 (inactive) | -0.163 (inactive) | -0.265 (inactive) |
| CN1C(=O)C2C=CC(C(O)c3ccc(I)cc3)N(Nc3ccccc3)C2C1=O (stereo unspecified) | 0.56 (inactive) | 0.755 | -0.371 | -4.54 (inactive) | 0.178 (inactive) | 0.0306 (inactive) |
| CCCCNC(=O)c1ccc(C#C[Si](C(C)C)(C(C)C)C(C)C)c(OC(C)=O)c1 | -0.211 (inactive) | 0.413 | -2.74 | -2.16 (inactive) | 0.0917 (inactive) | 0.331 (inactive) |
| COC(=O)C(CC#Cc1ccc2c(c1)[C@]1(C(=O)N2)[C@H](c2ccc(OCCO)cc2)N2[C@H](c3ccccc3)[C@H](c3ccccc3)OC(=O)[C@H]2[C@@H]1C(=O)N1CCN(c2ncccn2)CC1)C(=O)OC | 0.398 (inactive) | 0.775 | -2.2 | 0.338 (inactive) | -0.0604 (inactive) | -0.282 (inactive) |
| C=C(COC)C(=O)CC[C@H](OC(=O)c1cccnc1)c1ccc(CO)o1 | 0.0246 (inactive) | 0.193 | 0.535 | -4.81 (inactive) | 0.169 (inactive) | -0.143 (inactive) |
| CCCC=C(CCC)[C@@H](NC(=O)CCc1ccccc1)c1ccc(C(F)(F)F)cc1 | -0.143 (inactive) | 0.75 | -1.65 | -3.8 (inactive) | 0.007 (inactive) | -0.287 (inactive) |
| CC(C)c1ccc(NN2C(C(O)Cc3ccccc3)C=CC3C(=O)N(c4ccccc4)C(=O)C32)cc1 (stereo unspecified) | -0.0839 (inactive) | 0.655 | -0.0057 | -2.98 (inactive) | 0.656 (inactive) | 0.37 (inactive) |
| C[C@]1(C(=O)O)c2ccccc2C(=O)N(Cc2ccc(OC(F)(F)F)cc2)[C@H]1c1ccc(CO)cc1 | -0.336 (inactive) | -1.05 | 0.465 | -4.09 (inactive) | -0.159 (inactive) | -0.344 (inactive) |
| [N-]=[N+]=NCc1ccccc1[C@@H]1OC(c2ccc(OCCCO)cc2)=N[C@]1(Cc1ccccc1)C(=O)NCCN1CCOCC1 | -0.256 (inactive) | 0.77 | -2.2 | -1.66 (inactive) | -0.294 (inactive) | -0.108 (inactive) |
| COc1ccc(C(O)C2C=CC3C(=O)N(c4ccccc4)C(=O)C3N2Nc2ccccc2)cc1 (stereo unspecified) | 0.348 (inactive) | 0.572 | 0.913 | -3.76 (inactive) | 0.0679 (inactive) | -0.392 (inactive) |
| C=CCC(OC(C)=O)[C@@H]1[C@@H](N(Cc2ccc(-c3ccccc3)cc2)C(=O)c2ccc(C)cc2)c2cc(OCCCO)ccc2N1C(=O)Cc1ccc2ccccc2c1 (stereo partly specified) | 0.254 (inactive) | 0.0529 | -0.481 | -1.28 (inactive) | -0.816 (inactive) | -0.488 (inactive) |
| COC(=O)[C@@]1(Cc2ccc(F)cc2)[C@H]2c3cc(C(=O)N4CCCC4)n(CC4CC4)c3C[C@H]2CN1C(=O)c1ccccc1 | 1.84 (inactive) | 0.245 | -1.36 | -4.69 (inactive) | 0.396 (inactive) | 0.0021 (inactive) |
| CCOC(=O)C=Cc1cc(F)ccc1O | 0.198 (inactive) | 0.487 | -1.65 | -0.42 (inactive) | 0.631 (inactive) | -1.13 (inactive) |
| COc1cc(NN2C(C(O)C3CCCCC3)C=CC3C(=O)N(C)C(=O)C32)cc(OC)c1OC (stereo unspecified) | 0.123 (inactive) | 0.704 | -0.246 | -4.48 (inactive) | 0.281 (inactive) | 0.264 (inactive) |
| O=C1O[C@H](c2ccccc2)[C@H](c2ccccc2)N2[C@H]1[C@@H](C(=O)O)[C@]1(C(=O)Nc3ccc(C#CC4(O)CCCCCC4)cc31)[C@H]2c1ccc(O)cc1 | -0.203 (inactive) | 0.194 | 0.361 | -6.61 (inactive) | -0.308 (inactive) | -0.307 (inactive) |
| O=C1N[C@@H](Cc2ccccc2)C(=O)N2[C@@H]1C[C@@H](C(=O)O)[C@H]2c1ccc(O)cc1 | 0.24 (inactive) | 0.649 | -0.394 | -2.41 (inactive) | -0.0256 (inactive) | 0.0853 (inactive) |
| CC(C)C[C@@H]1NC(=O)[C@@H]2C[C@H](C(=O)NCCCCCC[N+](C)(C)C)[C@H](c3cccc(OCCO)c3)N2C1=O | 0.753 (inactive) | 0.869 | 0.169 | -5.12 (inactive) | -0.282 (inactive) | -0.178 (inactive) |
